# Source: PubChem
# KB-3-1 cytotox = KB-3-1 parental cell cytotoxicity; KB-3-1 viability, CellTiter-Glo ATP luminescence, 72 h; Potency, µM (top dose mostly 46.1 µM), most hits filed as cytotoxic; AID 1347075; 1.4% of 400,000 active; note: % is set by controls: 0 for no effect and ±100 for the full control effect; nearly all actives have a fitted effect of over 60% in size
#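 KB-3-1 parental drug-naive adenocarcinoma cells in DMEM/10% FBS, incubated 72 h at 37 C with pin-transferred compounds across a concentration series. Viability by CellTiter-Glo luminescence; concentration-response curves fitted after normalization.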
# HT1080-NT tox = kills 2HG-producing HT-1080-NT fibrosarcoma cells; HT-1080-NT fibrosarcoma viability, CellTiter-Glo ATP luminescence, 48 h; Potency, µM (titrated, usually from 46.1 µM), for inactives: at the top dose activity, negative = less viability, most hits filed as cytotoxic; 1.6% of 360,000 active; AID 686970;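 note: NT is the 2HG producing partner of a matched IDH1 knockdown line; 0% = DMSO-treated cells and -100% = media-only wells without cells; nearly all actives have a fitted effect of over 55% in size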
#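 Viability by CellTiter-Glo luminescence after 48 h compound exposure at 37C of HT-1080-NT cells (750/well, RPMI, 5% FBS). % activity scaled between DMSO wells and medium-only wells, then curve-fitted and categorized by curve class.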
# ATXN2 expr inh = reduces ATXN2 reporter expression in HEK-293 cells | HEK-293 ATXN2-luciferase reporter, luminescence, 24 h | Potency, µM (series often up to 57 µM), without a hit: at the top dose activity change, negative = inhibition, actives largely listed as inhibitors | 0.72% of 360,000 active | AID 1745845; note: % is set by controls: 0 for no effect and ±100 for the full control effect; nearly all actives have a fitted effect of over 55% in size
#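 ATXN2-luciferase reporter cells (luciferase flanked by upstream and downstream ATXN2 gene portions) were treated 24 h at 37 °C with compounds at up to 57 uM. SteadyGlo luminescence gave expression; GF-AFC fluorescence gave viability.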
# HT1080 IDH1KD tx = kills HT-1080 cells with IDH1 knockdown. HT-1080 IDH1 knockdown viability, ATP luminescence, 48 h. Potency, µM (doses to about 46.1 µM), inactives show at the top dose activity, negative = toxicity, most hits filed as cytotoxic. 2% of 360,000 active. AID 686971;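 note: 0% = DMSO wells and -100% = cell-free medium wells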
#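 Using the IDH1-knockdown HT-1080 line run in the same batch and compound series as the NT line, viability after 48 h at 37 °C was determined by CellTiter-Glo luminescence and expressed as % activity.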
# ATXN viability = viability counter-screen for ATXN expression inhibitors. S2 cells (HEK-293 line with an ATXN2-luciferase reporter) viability, CellTiter-Fluor protease fluorescence, 24 h. Potency, µM (doses to about 56.7 µM), actives largely listed as cytotoxic. 0.49% of 400,000 active; note: nearly all actives have a fitted effect of over 40% in size
# KB-V1 MDR tox = KB-V1 MDR subline cytotoxicity | KB-V1 MDR cells viability, CellTiter-Glo, 72 h | Potency, µM (titrated, usually from 46.1 µM), actives largely listed as cytotoxic | 3.4% of 400,000 active | AID 1347076; note: % is set by controls: 0 for no effect and ±100 for the full control effect; nearly all actives have a fitted effect of over 60% in size
#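 qHTS viability screen in drug-selected KB-V1 MDR cells: 72 h compound treatment at 37 degrees C, ATP luminescence end point.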
# An asterisk follows results filed as active; i = inactive; ? = inconclusive; nt = no result shown; ! = not active in a repeat; [ ] = dose if it differs, or a comment. Shown are actives, neighbours in structure and some others; about 6.2% of the full set was active somewhere. Calls come from the whole dose curve; as a rule, active = well fitted curve in the direction sought with a large enough effect; inconclusive = small, poorly fitted or top-dose-only effect, or another doubt; inactive = no such curve, though single readings can be large; an effect the other way counts as inactive or inconclusive. Potency is the fitted concentration of half-maximal effect.
SMILES,KB-3-1 cytotox,HT1080-NT tox,ATXN2 expr inh,HT1080 IDH1KD tx,ATXN viability,KB-V1 MDR tox
Cc1ccc(-c2c(C(=O)N3CCN(c4cccc(C)c4)C(C)C3)oc(=O)c3ccccc23)cc1 (configuration not stated),?,nt,-18.4%,nt,i,?
Cc1cc(Cl)ccc1NC(=S)NCc1cccs1,i,18.4µM*,-6.0%,?,i,?
COC(=O)c1cccc(S(=O)(=O)N2CCC(n3nnc4cc(F)ccc43)CC2)c1,i,-14.1%,-20.2%,-11.8%,i,16.4µM*
COCCCNC(=O)c1sc2nc(C)c(C(=O)Nc3ccc(C)cc3C)c(-c3ccc(Cl)cc3)c2c1N,i,nt,?,nt,?,i
COc1ccccc1Nc1nnc(SCC(=O)NC2CC2)s1,i,-5.3%,nt,-0.6%,i,i
CCCOc1ccc(F)cc1-c1cc(C(=O)Nc2ccc(C)c(NS(C)(=O)=O)c2)[nH]n1,?,?,-0.1%,?,i,23.1µM*
Cc1cnc(SCC2CCCO2)nc1C1CCCN(C(=O)C2=NNC(=O)CC2)C1 (configuration not stated),nt,nt,nt,nt,i,nt
COCCCNC(=O)c1cccc2c(-c3ccc(OC)cc3C)coc12,?,?,0.0%,?,?,?
CCOC(=O)N1CCN(S(=O)(=O)c2ccc(C(=O)N(CCN(C)C)c3nc4ccc(CC)cc4s3)cc2)CC1,i,-6.5%,10.4%,-7.5%,i,i
Cc1cccc(-c2nc(S(=O)(=O)c3ccccc3)c(N3CCN(c4ccccc4)CC3)o2)c1,i,nt,nt,nt,nt,i
CC(C)[C@@H]1CC[C@@H](C)CC1=O,nt,nt,1.7%,nt,i,nt
NC(=O)COc1ccccc1/C=C1/SC(=O)N(CC(=O)N2CCc3ccccc3C2)C1=O,i,0.0%,-11.3%,-16.2%,i,14.6µM*
CC(=O)c1cccc(NC(=O)c2ccc([N+](=O)[O-])o2)c1,?,14.6µM*,-17.8%,?,?,16.4µM*
O=C(N/N=C/c1c[nH]c2ccccc12)c1cc(-c2ccc(-c3ccccc3)cc2)n[nH]1,?,?,?,12.6µM*,nt,16.4µM*
COCCN1Cc2cccc(C(=O)NCc3ccc4c(c3)OCO4)c2C1=O,i,2.9%,-7.0%,14.1%,i,4.11µM*
Oc1ccc2ccccc2c1CNc1ccccc1,i,3.3%,31.4%,-17.2%,i,?
CC(C)Cc1nn2c(=O)cc(COC(=O)c3ccc4c(c3)OCO4)nc2s1,i,nt,11.0%,nt,i,i
Cc1ccc(CN2CCC(CNC(=O)c3cnn(-c4ccccc4)c3C3CCN(C(=O)OC(C)(C)C)CC3)CC2)cc1,i,nt,nt,nt,nt,i
C/C(=N\NC(=O)c1cccs1)c1c(O)cc(C)oc1=O,i,-1.1%,61.8%,-0.3%,i,i
CCOC(=O)c1ccc(Oc2cc(C)nc(SC)n2)cc1,9.2µM*,16.4µM*,-32.1%,14.6µM*,?,9.2µM*
O=C(CN1C(=O)c2ccccc2S1(=O)=O)c1ccc(OC(F)F)cc1,i,0.8%,2µM*,5.2%,i,i
CC1=Nc2cc(C(=O)NC3CCCC3)ccc2Sc2ccc(C)cc21,1.46µM*,nt,-11.4%,nt,?,1.3µM*
O=C1/C(=C\c2cccc([N+](=O)[O-])c2O)SC(=S)N1Cc1ccccc1,?,-17.4%,?,0.1%,?,i
CCN(CC)C(=S)NC(=O)c1ccc(Cl)cc1Cl,i,7.08µM*,-0.3%,3.55µM*,i,i
COc1cc(/C=N/NC(=O)c2cc(-c3ccco3)nc3ccccc23)cc(OC)c1O,i,-24.4%,11.5%,-15.2%,i,i
SMILES,KB-3-1 cytotox,HT1080-NT tox,ATXN2 expr inh,HT1080 IDH1KD tx,ATXN viability,KB-V1 MDR tox
COc1cc(NC(=O)C23CC4CC(C2)CC(n2cnc([N+](=O)[O-])n2)(C4)C3)cc(OC)c1,?,6.9%,10.7%,5.2%,i,20.6µM*
O=c1c2ccccc2sn1-c1ccc(Cl)cc1Cl,?,-21.0%,?,?,nt,14.6µM*
CCC1CN(Cc2cn[nH]c2-c2ccc(F)cc2)Cc2cc(OC)ccc2O1 (configuration not stated),nt,nt,nt,nt,i,nt
CC(C)C[C@H]1CN([C@@H](Cc2ccc(O)cc2)CN2CCC[C@H]2CN2C(=O)C(=O)NC[C@@H]2Cc2ccccc2)C(=O)C(=O)N1CC1CCCCCC1,i,-1.5%,?,-6.3%,?,i
O=C(NC(=S)N1CCCCC1)C12CC3CC(CC(C3)C1)C2,i,12.5%,33.4%,7.5%,i,i
COc1ccc(C)cc1NC(=O)c1ccc(S(=O)(=O)N2CCOCC2)cc1,i,-6.3%,-6.5%,-1.1%,i,16.4µM*
CC(C)CSC1=NSC2=NC(=O)/C(=C\c3cccs3)C(=N)N12,?,-1.4%,22.5%,-13.6%,i,?
CCc1c(C)nc2ncnn2c1N1CCC(C(=O)NCc2cccc(OC)c2)CC1,?,4.7%,-3.6%,?,i,23.1µM*
COc1ccc(-c2ccc(-c3nnn(CC(=O)N4CCOCC4)n3)cc2)cc1,i,-4.8%,5.7%,-2.2%,i,?
Cc1ccc(S(=O)(=O)c2nnn3c2nc(NC(C)C)c2sccc23)cc1,i,nt,nt,nt,nt,i
Cn1c(=S)c2[nH]c(SCc3cccnc3)nc2n(C)c1=O,i,9.4%,2.4%,-0.8%,i,16.4µM*
COc1cc(-c2noc(C)c2C#CCO)cc(OC)c1OC,i,14.6%,-1.9%,2.1%,i,?
O=C(N/N=C/c1cc2c3c(c1O)CCCN3CCC2)c1ccccc1O,4.11µM*,?,?,?,nt,?
COc1ccc(Cn2c(SCC(N)=O)nc3c(sc4ccccc43)c2=O)cc1,i,nt,9.8%,nt,i,i
COc1ccc(-c2[nH]ncc2N=Nc2ccccc2)cc1,?,16.4µM*,?,16.4µM*,?,?
C[C@](Cc1c[nH]c2ccccc12)(NC(=O)OC1C2CC3CC(C2)CC1C3)C(=O)NC[C@H](NC(=O)CCC(=O)O)c1ccccc1 (some centres not stated),nt,nt,-1.8%,nt,nt,nt
Cc1cccc(-n2c(C)cc(C(=O)C(=O)Nc3nncs3)c2C)c1,i,nt,15.7%,nt,i,?
